Assay results published in PubChem BioAssay (NCATS).
Where “and” joins values, the source holds several entries; their conditions need not be identical. Equal values may be shown once. Records with an inconclusive call do not appear. A structure can be active in one record and inactive in another. Calls of active or inactive are those of the source. Calls come from the whole dose curve; as a rule, active = well fitted curve in the direction sought with a large enough effect; inconclusive = small, poorly fitted or top-dose-only effect, or another doubt; inactive = no such curve, though single readings can be large; an effect the other way counts as inactive or inconclusive.

Key:
[1] = Viability qHTS for spleen associated tyrosine kinase inhibitor (SYKi) drug resistant MV4-11 cells (AID 1963824); note: nearly all actives have a fitted effect of over 35% in size
In short: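 SYK inhibitor-resistant MV4-11 AML cells, 500 per well, added to predispensed compounds and incubated 72 hr at 37 C, 5% CO2. Viability measured by CellTiter-Glo luminescence after 10 min at room temperature.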

[2] = Quantitative highthroughput screen to assess conditional lethalithy of NOMO1 cells grown in RPMI1640 with untreated serum (RPMI+s) (AID 1963876); note: nearly all actives have a fitted effect of over 35% in size;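 for Viability: 100% = DMSO wells and 0% = empty wells without cells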
In short: (§1)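 Each medium arm—HPLM with 10% dialyzed FBS, or RPMI1640 with 5 mM glucose and 10% untreated or dialyzed FBS—was screened against an 11-point, 3-fold compound titration for 48 h at 37 °C, with CellTiter-Glo luminescence as endpoint.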

[3] = Quantitative highthroughput screen to assess conditional lethalithy of NOMO1 cells grown in RPMI1640 with dialyzed fetal bovine serum (RPMI+ds) (AID 1963877); note: nearly all actives have a fitted effect of over 30% in size;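 for Viability: series mostly up to about 46 µM; 100% = DMSO control wells and 0% = empty wells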
In short: as §1

[4] = Quantitative highthroughput screen to assess conditional lethalithy of NOMO1 cells grown in Human Plasma-Like Medium with dialyzed fetal bovine serum (HPLM+ds) (AID 1963878); note: nearly all actives have a fitted effect of over 35% in size;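 for Viability: 100% = DMSO wells and 0% = empty wells on each plate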
In short: as §1

[5] = Quantitative highthroughput screen to assess conditional lethalithy of P12 Ichikawa cells grown in RPMI1640 with dialyzed fetal bovine serum (RPMI+ds) (AID 1963880); details: Potency: P12-Ichikawa viability; note: nearly all actives have a fitted effect of over 35% in size;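 for Viability: 100% = DMSO wells and 0% = empty wells on each plate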
In short: as §1

[6] = Cellular viability qHTS for adrenocortical cancer (ACC) cell line SW-13 (AID 1963989); details: SW-13 ACC cells viability, CellTiter-Glo, 48 h; activity (max response): stronger effect = lower value; note: nearly all actives have a fitted effect of over 65% in size;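 for activity (max response): cells grown in serum-free medium with ITS supplement; % is set by controls: 0 for no effect and ±100 for the full control effect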
In short: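 Viability was read as CellTiter-Glo luminescence after 48 h compound treatment (up to 46 uM final) of SW-13 cells grown serum-free; titration curves were fit with a four-parameter logistic model to give IC50 and efficacy.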

[7] = Cellular viability qHTS for adrenocortical cancer (ACC) cell line NCI-H295R (AID 1963990); note: nearly all actives have a fitted effect of over 60% in size
In short: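 CellTiter-Glo ATP luminescence, read 48 h after compound addition, measured viability of NCI-H295R adrenocortical cells grown serum-free with ITS. Final concentrations spanned up to 46 uM. Data normalized to DMSO and doxorubicin, fitted for IC50 and maximal response.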

[8] = Quantitative highthroughput screen to assess conditional lethalithy of P12 Ichikawa cells grown in RPMI1640 with untreated serum (RPMI+s) (AID 1963881); details: Potency: viability; note: nearly all actives have a fitted effect of over 35% in size;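 for Viability: series mostly up to about 46 µM; 100% = DMSO wells and 0% = empty wells without cells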
In short: as §1

[9] = Quantitative highthroughput screen to assess conditional lethalithy of SEM cells grown in Human Plasma-Like Medium with dialyzed fetal bovine serum (HPLM+ds) (AID 1963882); note: nearly all actives have a fitted effect of over 35% in size; for Viability: series mostly up to about 46 µM
In short: as §1

[10] = Quantitative highthroughput screen to assess conditional lethalithy of SEM cells grown in RPMI1640 with unreated serum (RPMI+s) (AID 1963883); note: nearly all actives have a fitted effect of over 35% in size;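 for Viability: 100% = DMSO wells and 0% = empty wells without cells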
In short: as §1

[11] = Quantitative highthroughput screen to assess conditional lethalithy of SEM cells grown in RPMI1640 with dialyzed fetal bovine serum (RPMI+ds) (AID 1963884); note: nearly all actives have a fitted effect of over 35% in size;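 for Viability: series mostly up to about 46 µM; 100% = DMSO control wells and 0% = empty wells without cells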
In short: as §1

[12] = Quantitative highthroughput screen to assess conditional lethalithy of P12 Ichikawa cells grown in Human Plasma-Like Medium with dialyzed fetal bovine serum (HPLM+ds) (AID 1963879); details: Potency: viability; note: nearly all actives have a fitted effect of over 35% in size; for Viability: series mostly up to about 46 µM
In short: as §1
Potency is the fitted concentration of half-maximal effect.

S=c1nc[nH]c2nc[nH]c12
active: Potency [1] 2.37 µM and 833 nM | Potency [3] 1.48 µM | Potency [4] 5.9 µM | Potency [5] 0.743 µM | Potency [6] 8.2 µM and 15.8 µM | Potency [7] 2.06 µM and 4.47 µM
inactive: Potency [2]

CCc1cncnc1N1CCN(Cc2nc3ccc(C(F)(F)F)cc3[nH]2)CC1
active: Potency [1] 5.9 µM | Potency [7] 17.8 µM
inactive: Potency [2] | Potency [3] | Potency [4]

O=C1C(Cl)=C(NCCN2CCOCC2)C(=O)c2ncccc21
active: Potency [1] 2.09 µM | Potency [2] 10.5 µM | Potency [3] 9.35 µM | Potency [4] 14.8 µM | Potency [8] 23.5 µM | Potency [9] 10.5 µM | Potency [10] 4.69 µM | Potency [11] 7.43 µM | Potency [6] 3.55 µM | Potency [7] 3.98 µM

COc1cc([C@@H](CC(=O)O)c2ccc(C)c(CN3C[C@@H](C)Oc4ccccc4S3(=O)=O)c2)cc2nnn(C)c12
active: Potency [1] 7.42 µM | Potency [12] 8.31 µM | Potency [5] 18.6 µM | Potency [8] 14.8 µM
inactive: Potency [2] | Potency [3] | Potency [7]

CCCCC(F)(F)[C@@]1(O)CC[C@H]2[C@H](CC(=O)[C@@H]2CCCCCCC(=O)O)O1
active: Potency [1] 0.0295 µM
inactive: Potency [2] | Potency [3] | Potency [12] | Potency [5] | Potency [8] | Potency [9] | Potency [10] | Potency [11] | activity (max response) [6] 8.13% | Potency [7]

NC(CO)C(=O)NNCc1ccc(O)c(O)c1O (centres undefined)
inactive: Potency [2] | Potency [3] | Potency [4] | Potency [9]
active: Potency [1] 23.5 µM | Potency [8] 26.4 µM

CC(C)n1cnc2c(NCCCCCCNC(=O)OC(C)(C)C)nc(NCCO)nc21
inactive: Potency [2] | Potency [4] | Potency [9] | Potency [7]
active: Potency [1] 14.8 µM

CCCCCCCCCCCCCCCC(=O)O[C@H]1[C@@H](O)[C@@H](O)[C@@H]([C@H](NC(=O)[C@@H]2C[C@@H](CCC)CN2C)[C@H](C)Cl)O[C@@H]1SC
inactive: Potency [12] | Potency [5] | Potency [8] | Potency [9] | Potency [10] | Potency [11] | activity (max response) [6] 13.6% | Potency [7]
active: Potency [1] 23.5 µM | Potency [2] 11.8 µM

CCOC(=O)c1c(C)n(C)c2ccc(O)cc12
inactive: Potency [2] | Potency [4] | Potency [12] | Potency [8] | Potency [9] | Potency [10] | Potency [11] | activity (max response) [6] 5.26% and -18.4% | Potency [7]
7.5 µM (active) and inactive: Potency [1]

C=C(C)[C@@H]1CC[C@]2(C(=O)O)CC[C@]3(C)[C@H](CC[C@@H]4[C@@]5(C)CC[C@H](O)C(C)(C)[C@@H]5CC[C@]43C)[C@@H]12
active: Potency [1] 2.95 µM
inactive: Potency [2] | Potency [4] | Potency [12] | Potency [8] | Potency [9] | activity (max response) [6] 19.8% | Potency [7]

COc1cc2nccc(Oc3ccc(NC(=O)C4(C(=O)Nc5ccc(F)cc5)CC4)cc3)c2cc1OC
active: Potency [1] 0.0093 µM | Potency [8] 20.9 µM | Potency [6] 12.6 µM | Potency [7] 10 µM
inactive: Potency [2]

CS(=O)(=O)CCNCc1ccc(-c2ccc3ncnc(Nc4ccc(OCc5cccc(F)c5)c(Cl)c4)c3c2)o1
inactive: Potency [12]
active: Potency [1] 16.8 µM and 8.2 µM and 11.8 µM | Potency [2] 18.7 µM | Potency [5] 18.7 µM | Potency [8] 18.7 µM | Potency [11] 23.5 µM | Potency [6] 18.4 µM and 14.1 µM | Potency [7] 23.1 µM and 17.8 µM

CCOc1ccc(Nc2nc(-c3c(C)nc4ccccn34)cs2)cc1
active: Potency [1] 41.1 nM and 29.5 nM | Potency [2] 0.0833 µM | Potency [12] 0.0469 µM | Potency [8] 0.059 µM | Potency [10] 0.0469 µM | Potency [11] 0.105 µM | Potency [7] 0.708 µM

O=c1cc(-c2ccc(O)c(O)c2)oc2cc(O)cc(O)c12
active: Potency [1] 7.42 µM
inactive: Potency [2] | Potency [4] | Potency [12] | Potency [5] | Potency [8] | Potency [9] | Potency [10] | Potency [11] | Potency [7]

CC(C)c1cc(C(C)C)c(CC(=O)NS(=O)(=O)Oc2c(C(C)C)cccc2C(C)C)c(C(C)C)c1
inactive: Potency [2] | Potency [4] | Potency [12] | Potency [5] | Potency [8] | Potency [9] | Potency [11] | activity (max response) [6] -25.2%
active: Potency [1] 4.68 µM

O=c1cc(-c2ccccc2)oc2cc(O)c(O)c(O)c12
inactive: Potency [4] | activity (max response) [6] -15.6%
active: Potency [1] 18.6 µM | Potency [2] 5.9 µM | Potency [12] 5.9 µM | Potency [8] 9.35 µM | Potency [10] 4.18 µM | Potency [11] 8.33 µM

CCOc1cc(CC(=O)N[C@@H](CC(C)C)c2ccccc2N2CCCCC2)ccc1C(=O)O
inactive: Potency [1] | Potency [9] | Potency [10] | Potency [11]
active: Potency [2] 0.332 µM | Potency [12] 2.35 µM | Potency [5] 3.32 µM | Potency [8] 2.64 µM | Potency [7] 25.1 µM

COc1ccc(C(=O)CC2(O)C(=O)Nc3c(Cl)ccc(Cl)c32)cc1 (centres undefined)
active: Potency [1] 3.26 µM | Potency [2] 9.35 µM | Potency [12] 4.18 µM | Potency [8] 4.69 µM | Potency [9] 4.18 µM | Potency [10] 3.72 µM | Potency [11] 4.18 µM
inactive: activity (max response) [6] -14.9% | Potency [7]
